From PubChem
The full list was thinned out, with hits kept by preference.
RBX1-CUL1 inh: inhibitors of human ROC1-CUL1 ubiquitin ligase activity; E3 ubiquitin-protein ligase RBX1 (Homo sapiens) + Cullin-1 (Homo sapiens), P62877+Q13616; in vitro K48 di-Ub FRET, acceptor:donor ratio, 45 min; inhibition, % at 10 µM; actives 0.6% (n = 140,000); AID 1347404, 2020; in the data active means inhibition above about 25%
Target sequence (P62877 whole entry, looked up): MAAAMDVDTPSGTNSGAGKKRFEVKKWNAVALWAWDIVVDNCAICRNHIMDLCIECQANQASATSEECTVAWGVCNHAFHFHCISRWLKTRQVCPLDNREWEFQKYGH
Target sequence (Q13616 whole entry, looked up): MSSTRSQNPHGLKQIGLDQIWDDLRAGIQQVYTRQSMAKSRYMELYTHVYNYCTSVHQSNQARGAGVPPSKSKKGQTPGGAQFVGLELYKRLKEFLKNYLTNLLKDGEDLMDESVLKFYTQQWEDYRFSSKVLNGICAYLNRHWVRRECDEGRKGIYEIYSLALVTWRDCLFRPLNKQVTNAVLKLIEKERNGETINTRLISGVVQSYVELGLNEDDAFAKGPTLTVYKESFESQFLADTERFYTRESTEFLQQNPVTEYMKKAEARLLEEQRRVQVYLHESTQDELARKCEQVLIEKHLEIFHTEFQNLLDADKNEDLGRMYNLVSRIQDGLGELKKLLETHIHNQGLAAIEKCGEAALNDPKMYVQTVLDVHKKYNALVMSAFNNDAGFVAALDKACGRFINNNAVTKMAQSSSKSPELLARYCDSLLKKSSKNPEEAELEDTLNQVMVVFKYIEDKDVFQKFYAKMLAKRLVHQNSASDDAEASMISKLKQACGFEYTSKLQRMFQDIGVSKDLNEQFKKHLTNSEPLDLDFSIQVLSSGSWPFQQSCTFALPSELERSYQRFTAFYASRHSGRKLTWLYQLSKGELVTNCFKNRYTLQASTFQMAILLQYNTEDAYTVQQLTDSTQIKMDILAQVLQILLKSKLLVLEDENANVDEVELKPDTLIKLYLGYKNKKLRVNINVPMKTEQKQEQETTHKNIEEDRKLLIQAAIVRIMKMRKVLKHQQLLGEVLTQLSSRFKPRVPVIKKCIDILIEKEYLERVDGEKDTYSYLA
* = called active by the depositor.

SMILES	RBX1-CUL1 inh
COc1cc(CNCCSC)ccc1OCC(O)CN1CCCCCC1 (stereo not given)	4
CCOC(=O)C1CCN(C(c2ccccc2)C2C(=O)C=C(C)N(Cc3ccco3)C2=O)CC1 (stereo not given)	-1
CCOc1cc(/C=C2\SC(=S)N(c3ccc(OC)cc3)C2=O)ccc1OCC(=O)O	57*
O=C(NNC(=O)c1cncc(Br)c1)c1cccnc1	-5
O=C1C(Cl)=C(N2CCN(Cc3ccccc3)CC2)C(=O)c2ccccc21	104*
COc1ccc(-c2nn(-c3ccccc3)cc2C(=O)NCc2ccccc2)cc1	3
CC(=O)NCCNC(=O)Cc1c2c(n(Cc3ccccc3F)c1C)CCCC2=O	-1
CCCCCCCCCCCCCCCCCCN(C)c1ccc(/C=C/c2cc[n+](C)cc2)cc1	7
NN1C(=O)/C(=C\c2ccc(O)cc2)SC1=S	7
CC1CCc2c(sc(NC(=O)C(C)(C)C)c2C(=O)Nc2ccc(Cl)cc2)C1 (stereo not given)	-2
COC(=O)[C@@H]1CCCN1Cc1cn[nH]c1-c1ccc(OC)cc1OC	-1
COc1cc(CNc2ccc(N3CCCC3)cc2)cc(Cl)c1OCc1ccc(F)cc1	-12
O=C1NN(c2ccc(F)cc2)C(=O)/C1=C/c1ccccc1	5
Cc1cc(C)nc(NS(=O)(=O)c2ccc(NC(=O)Nc3ccc(Cl)cc3)cc2)n1	25*
O=C1/C(=C\c2ccco2)SC(=S)N1c1cccc(O)c1	9
COc1ccc(S(=O)(=O)NCCc2c(C)[nH]c3c(Cl)cccc23)cc1C	9
COc1ccc(CCC2CCCN(C(=O)CC(F)(F)F)C2)cc1 (stereo not given)	2
CC(C)(C)OC1CC(O)CC2C(=O)c3c(O)ccc(O)c3C(=O)C12 (stereo not given)	15
CN1CCC(N2CCN(Cc3ccccc3Cl)CC2CCO)CC1 (stereo not given)	3
O=C(/C=C/c1ccco1)Nc1ccc2oc(-c3cccnc3)nc2c1	54*
Cc1ccc2nc3c(cc(C(=O)NC(C)C)n3C)c(=O)n2c1	13
O=C1NN(c2cccc(Cl)c2)C(=O)/C1=C/c1cc(I)cc(I)c1O	1
C#CCOc1ccc(C(=O)N2CCCCC2)cc1	-1
COc1cc(OC)cc(C2C(C(=O)OC(C)C)=C(CSc3nc4c(cc3C#N)CCCCC4)OC(=N)C2C#N)c1 (stereo not given)	0
COC(=O)[C@H]1CC2C(=O)C=C(c3ccccc3)C1N2C (stereo not given in full)	39*
SMILES	RBX1-CUL1 inh
CCOc1cc(S(=O)(=O)n2ccc(C)n2)ccc1F	-8
CC1CCc2c(sc3nnn(Cc4cccc(C(=O)OC(C)C)c4)c(=O)c23)C1 (stereo not given)	-4
O=c1[nH]cnc2nc3cc(F)c(F)cc3nc12	-10
CCCc1c(C)nc(N2CCN(c3ccc(Cl)cc3)CC2)[nH]c1=O	5
COc1cc(/C=C2/C(=O)NN(c3ccc(I)cc3)C2=O)cc(Br)c1OC(C)=O	3
CCN1C(=O)/C(=C/c2cc(OC)c(OCC(=O)O)cc2Br)SC1=Nc1ccc(OC)cc1	7
CCOc1cccc(CN2CCC3(CC2)c2ccccc2[C@@H](NC(=O)Cc2cccs2)[C@@H]3OC)c1	3
COc1ccccc1/C=C1\SC(=S)N(CCC(=O)N=C2C(=O)N(c3ccccc3)N(C)C2C)C1=O (stereo not given)	-5
COc1ccc(C2C3=C(N=c4s/c(=C/c5ccc(C(=O)O)cc5)c(=O)n42)c2ccccc2CC3)cc1OC (stereo not given)	92*
CC(C)(C)c1ccc(C2Nc3cccc4cccc(c34)N2)cc1	-7
Cc1ccc(N2CCN(C(=O)c3ccccc3NC(N)=O)CC2)cc1	10
CN(C(=O)c1coc(COc2ccccc2F)n1)C(C1CC1)C1CC1	2
Cc1cc2c(c(=O)o1)C(c1ccc(OC(F)F)cc1)C(C#N)C(=N)O2 (stereo not given)	9
COc1cccc(/C=C2\SC(=Nc3cccc(Cl)c3C)NC2=O)c1OCC(=O)O	2
O=C(Oc1cc(=O)n(-c2ccccc2)c2c1CCCC2)c1ccccc1	5
Cc1ccccc1C(=O)N1CCN(c2ccc(Cl)c(Cl)c2)CC1	7
Cc1ccc(S(=O)(=O)Oc2cccc(/C=C3/C(=N)N4N=C(CC(C)C)SC4=NC3=O)c2)cc1	1
COc1ccc(Cn2nnc3c2C(=O)c2nnn(Cc4ccc(OC)cc4)c2C3=O)cc1	45*
CC(C)C(c1nnnn1C1CCCCC1)N1CCCCC1 (stereo not given)	5
COc1ccc(NC(=O)c2cc(-c3ccc(OC)cc3)nc3ccccc23)cc1	-5
COc1cc(OC)cc(C(=O)NCCc2ccccc2)c1	0
COc1ccc(S(=O)(=O)Nc2cc(SCc3ccccc3)c(O)c3ccccc23)cc1	2
O=C(CSc1ncccc1C(=O)O)c1ccc(O)c(O)c1	31*
O=C1NN(c2ccccc2)C(=O)/C1=C/c1cn(CCCOc2ccc(Cl)cc2)c2ccccc12	-3
O=C1CC(N2CCN(c3ccc(F)cc3)CC2)C(=O)N1c1cccc(C(F)(F)F)c1 (stereo not given)	-4
SMILES	RBX1-CUL1 inh
CCCCNc1c2c(nc3ccccc13)CC(C)(C)CC2=O	-9
CCCCCCCCN1C(=O)/C(=C\c2ccc(N(C)C)cc2)C(=O)N(CCCC)C1=O	4
CC(=O)N1CCc2nc3sc(C(=O)Nc4cc(C)on4)c(N)c3c(C(F)(F)F)c2C1	4
CC(=O)N=C1C(=O)c2ccccc2C(=O)C1N1CCN(c2ccc(F)cc2)CC1 (stereo not given)	14
COC(=O)c1cc(NC(=O)Cc2cccs2)cc(C(=O)OC)c1	56*
CCCn1c(C)c(CC(=O)N2CCCC(C(N)=O)C2)c2c1CC(C)(C)CC2=O (stereo not given)	-3
COC(=O)C1=C(C)N(C)C(=O)NC1c1ccc(F)cc1 (stereo not given)	-4
O=C(c1ccc(Cl)s1)N1CCN(C2CCCCC2)CC1	72*
O=S1(=O)CC(Cl)C2CCCCC21 (stereo not given)	6
C/C(=N\N1CCN(C2c3ccccc3-c3ccccc32)CC1)c1ccc(F)cc1	1
CCOC(=O)C1=C(C)N=c2s/c(=C\c3ccc(I)cc3)c(=O)n2C1c1ccc(OC)cc1 (stereo not given)	-4
O=C(Nc1ccc2oc(-c3cccnc3)nc2c1)c1ccc(-c2ccccc2)o1	4
CCOc1cc(C(=O)Nc2ccccc2Oc2ccccc2)cc(OCC)c1OCC	-3
CC(=O)N1/C(=C/c2ccc(O)cc2)C(=O)c2ccccc21	60*
CCCCN(CCCC)C(=S)SCn1nnc2ccccc21	-5
CCCn1c2ccccc2c2nnc(SCC(=O)Nc3c(C(=O)OCC)cnn3-c3ccccc3)nc21	-4
O=C(CCc1nc2ccccc2s1)NCCN1Cc2ccccc2OC(c2ccccc2)C1 (stereo not given)	-9
CN1CCN(S(=O)(=O)c2ccc(N3CCCC3=O)cc2)CC1	6
Cc1ccc(N2NC(=O)/C(=C/c3ccc(N(C)CCC(C)C)cc3)C2=O)cc1C	17
N=C1/C(=C/c2cccc(OC(=O)c3cccs3)c2)C(=O)N=C2SC(c3cccs3)=NN12	95*
Cc1ccc(Nc2nc(-c3ccccc3)c(CC(=O)O)s2)cc1Cl	-2
CCOc1cc(/C=C2\C(=O)NN(c3ccccc3)C2=O)ccc1OCc1c(F)cccc1Cl	-7
COc1cc(NC(=O)/C=C\c2ccc(C)o2)c(OC)cc1Cl	4
O=C(C=C1SCCS1)/C=C/c1ccco1	5
COc1ccccc1C1CC(c2ccccc2)=NN1c1ccccc1 (stereo not given)	-5
COc1ccc(C2CCN(Cc3ccoc3)c3ccccc3S2)cc1C (stereo not given)	3
